Bioassay records (PubChem BioAssay)
Shown are actives, neighbours in structure and some others; about 31% of the full set was active somewhere.
CYP2C9 act = human CYP2C9 activators, primary screen, biochemical, luminescence | recombinant CYP2C9, luciferin-H conversion; active compounds read high; factor 1 = untreated enzyme, 0 = blocked | activation factor at 5 µM | 96,000 compounds, 1.4% hits | AID 1024, 2008;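 active = activation factor of 2 or more for CYP2C9 at a 5 µM dose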;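 also: 0 = sulfaphenazole-blocked wells and 1 = vehicle-only wells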
CYP2C19 inhib = blockers of cytochrome P450 2C19 activity – biochemical, luminescence, ADME assay, primary screen; P33261; inhibition, % at 5 µM; CYP2C19 Supersomes, luciferin-H EGE luminescence, 30 min; 96,000 compounds, 21% hits; AID 778, 2007;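 active = CYP2C19 inhibition above a set limit at 5 µM in the primary screen, cut at about 50% in these data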;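 also: plate controls were negative control wells for no effect and 2.5 mM tranylcypromine positive control for full effect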
Target sequence (P33261 whole entry, looked up): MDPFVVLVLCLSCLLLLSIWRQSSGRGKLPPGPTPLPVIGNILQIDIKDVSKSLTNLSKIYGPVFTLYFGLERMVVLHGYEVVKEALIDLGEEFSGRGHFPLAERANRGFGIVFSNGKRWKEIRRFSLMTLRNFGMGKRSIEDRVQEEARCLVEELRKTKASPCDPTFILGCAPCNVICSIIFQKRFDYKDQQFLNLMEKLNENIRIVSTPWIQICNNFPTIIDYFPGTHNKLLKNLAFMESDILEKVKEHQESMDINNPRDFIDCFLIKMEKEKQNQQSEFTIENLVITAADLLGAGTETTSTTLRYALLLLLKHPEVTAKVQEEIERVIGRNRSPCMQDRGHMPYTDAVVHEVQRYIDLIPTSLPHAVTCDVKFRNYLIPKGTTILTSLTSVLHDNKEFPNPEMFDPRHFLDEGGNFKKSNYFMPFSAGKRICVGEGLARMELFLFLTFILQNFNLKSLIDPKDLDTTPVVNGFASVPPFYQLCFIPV
CYP2C9 inhib = blockers of cytochrome P450 2C9 activity – biochemical, luminescence, ADME assay, primary screen; P11712; CYP2C9 Supersomes, luciferin-H conversion; inhibition, % at 5 µM; 96,000 compounds, 20% hits; AID 777, 2007;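 active = blocking of liver enzyme CYP2C9 beyond about 50% at 5 µM, limit read from the data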
CYP2C19 activ = human CYP2C19 activators, primary screen, biochemical, luminescence; AID 1025, 2008; Cytochrome P450 2C19 (Homo sapiens), P33261; 96,000 tested, under 10 active; recombinant CYP2C19, luciferin-H EGE luminescence; active compounds read high; 0 = fully inhibited enzyme, 1 = untreated enzyme; activation factor at 5 µM;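 active = activation factor of at least 2 at 5 µM in the primary screen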;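 also: 0 = wells with 2.5 mM tranylcypromine and 1 = vehicle-only wells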
* marks the source's active call; other numbers are inactive results.

SMILES	CYP2C9 act	CYP2C19 inhib	CYP2C9 inhib	CYP2C19 activ
CCN1CCN(c2nc3ccccc3nc2C(C#N)S(=O)(=O)c2ccc(C)c(C)c2)CC1 (stereo not given)	1	8	1	0.9
Cc1ccc(N2C(=O)c3ccccc3C2Nc2ccccc2)nc1 (stereo not given)	1	22	3	0.8
O=C(CN1C(=O)NC2(CCc3ccccc32)C1=O)Nc1ccc(N2CCOCC2)cc1 (stereo not given)	1	-2	4	1
COc1ccccc1S(=O)Cc1ccc(C(=O)NCCc2ccc(Cl)cc2)o1 (stereo not given)	0.4	62*	65*	0.4
CN1C(=O)C(O)(C2COC(C)(C)CC2=O)c2cc(Br)ccc21 (stereo not given)	1	54*	-5	0.5
Cc1ccc(-c2noc(CCC(=O)N(C)c3ccccc3C)n2)cc1	0.1	82*	94*	0.2
Cc1cccc2cc(CN(Cc3ccc(F)cc3)C(=O)N(C)C)c3nnnn3c12	0.6	30	39	0.7
O=C(NCc1ccccn1)c1ccc(CS(=O)(=O)Cc2ccc(Cl)cc2)o1	0.9	13	7	0.9
COc1ccc2[nH]c(=O)c(CN(C(=O)C3CCCO3)c3ccc(C)cc3)cc2c1 (stereo not given)	0.6	21	39	0.8
O=C(NCC1CCCO1)c1nn2cccnc2c1Cl (stereo not given)	1.2	-15	-20	1.1
CCn1c2ccccc2c2cc(N)ccc21	0.8	93*	19	0.1
O=C(/C=C/c1ccccc1)NNC(=O)c1cccnc1	0.9	5	13	1
COc1ccc(CCNC(=O)c2cccnc2)cc1OC	1.1	45	-13	0.6
O=C(Nc1ccc(Cl)cn1)c1ccc(COCC(F)(F)C(F)F)o1	0.8	72*	22	0.3
O=C(CSc1nccn1-c1cccc(Cl)c1)NC1CCCC1	0.3	84*	67*	0.2
CCOC(=O)C1CCN(C(=O)CSc2cc(=O)n(CC)c3ccccc23)CC1	0.8	60*	20	0.4
COC(=O)c1cc(COc2ccc3c(c2)oc(=O)c2ccccc23)c(C)o1	0.5	52*	49	0.5
CCSc1nn2c(=O)c3ccccc3nc2s1	0.5	28	49	0.7
O=C1c2cccc3c(O)ccc(c23)C(=O)N1Cc1ccccc1	1.5	64*	-51	0.4
c1ccc(CCCc2nc(-c3ccccn3)no2)cc1	0.8	65*	24	0.3
O=C(CN1CCC(O)(c2ccc3c(c2)OCO3)CC1)OC1CCCCC1	0.6	54*	36	0.5
CCOC(=O)N1CCN(C(=O)COc2ccc3c(c2)C(=O)CC2(CCN(C(C)=O)CC2)O3)CC1	0.9	-17	13	1.2
CN(C)S(=O)(=O)n1cnc(-c2ccccc2)c1-c1ccccc1	0.8	18	24	0.8
CCOC(=O)c1ccc2c(c1)nc(C1CCN(S(=O)(=O)c3cccs3)CC1)n2CC	0.1	84*	87*	0.2
O=C(CCS(=O)(=O)c1cccs1)N1CCN(c2ccc(F)cc2)CC1	0.8	72*	18	0.3
SMILES	CYP2C9 act	CYP2C19 inhib	CYP2C9 inhib	CYP2C19 activ
Cc1ccc(Nc2cc(C)nc(-c3ccccc3O)n2)cc1	0.4	20	55*	0.8
Oc1c(N=Nc2ccccn2)ccc2ccccc12	0.6	31	43	0.7
COCCn1nnnc1C(C(C)C)N1CCC(Cc2ccccc2)CC1 (stereo not given)	0.4	91*	56*	0.1
N#Cc1nc(-c2ccco2)oc1NCc1cccnc1	0.9	37	15	0.6
CCOC(=O)N1CCC(n2c(SCC(=O)NCc3ccccc3)nc3ccccc3c2=O)CC1	0.5	60*	53*	0.4
COc1ccc(CCNC(=O)CN2CCC(C)CC2)cc1OC	1	37	4	0.6
Cc1ccc(C(C)C)c(OCCN2C(=O)NC(C)(C)C2=O)c1	0.6	77*	43	0.2
Clc1ccc(OCc2nn3c(C4CCCCC4)nnc3s2)c(Cl)c1	1	9	-3	0.9
COc1ccc(C2N(C(=O)N3CCOCC3)CCN2S(=O)(=O)c2ccc(C)cc2)cc1 (stereo not given)	0.6	18	41	0.8
CC1CCC(NC(=O)C2CCN(c3cnccn3)CC2)CC1 (stereo not given)	1.1	53*	-11	0.5
CC12CCC(C(=O)N(c3ccccn3)c3ccccn3)(OC1=O)C2(C)C (stereo not given)	1.1	2	-8	1
Cc1c(C(=O)NCc2cccnc2)sc2nc(-c3ccc(F)cc3)cn12	0.6	14	44	0.9
CC([NH2+][O-])C(C)(C)NO (stereo not given)	1.1	-10	-7	1.1
CC(C)CNC(=O)COC(=O)CCC(=O)c1ccc(F)cc1	0.8	36	17	0.6
COCCn1c(SCC(=O)N2CCCc3ccccc32)nc2cccnc21	1	46	-1	0.5
S=c1[nH]nc(CSc2nc3ccccc3s2)n1C1CCCCC1	0.6	38	40	0.6
CCOC(=O)c1cnc(-c2ccccc2)nc1N	0.4	85*	64*	0.1
CCOC(=O)c1ccc(S(=O)(=O)Nc2ccc3cn[nH]c3c2)cc1	0.1	16	94*	0.8
O=C(CCCCCN1C(=O)c2ccccc2C1=O)NCc1ccco1	0.4	22	60*	0.8
CC(C)NC(=O)c1cc(=O)n(C)c(=O)n1C	0.9	14	10	0.9
CC(=O)Nc1cccc(NC(=O)C2CCCN2C(=O)Nc2ccc(C)cc2)c1 (stereo not given)	0.9	-2	6	1
Fc1ccc(CSc2nncn2NCc2ccc3c(c2)OCO3)cc1	0.2	93*	83*	0.1
COc1ccc(Cl)cc1S(=O)(=O)NCc1cccs1	2.5*	97*	-149	0
CN(CC(=O)Nc1ccc2c(c1)OCCO2)S(=O)(=O)c1ccc(Br)s1	0.4	68*	64*	0.3
CCn1c(SCC(N)=O)nc2sc3c(c2c1=O)CCCC3	0.4	14	55*	0.9
SMILES	CYP2C9 act	CYP2C19 inhib	CYP2C9 inhib	CYP2C19 activ
COc1ccc(C2N(C(=O)c3ccccc3)CCN2C(=O)c2ccccc2)cc1	0.5	69*	50	0.3
O=C(c1ccc(F)cc1)N1CCN(c2cc(N3CCCCC3)c(F)cc2[N+](=O)[O-])CC1	0.1	95*	86*	0.1
CC1CC(C)CN(c2nc3c(c(=O)n(C)c(=O)n3C)n2C)C1 (stereo not given)	1	2	-1	1
CCCc1nn(CCc2ccccn2)c(N)c1CC	0.9	31	8	0.7
Cc1cc(NC(=O)C2C3C(=O)N(CCC(C)C)C(C(=O)NCc4ccccc4)C34C=CC2(C)O4)no1 (stereo not given)	0.9	-13	9	1.1
COCCn1c(SCC(=O)Nc2ccc(S(=O)(=O)N3CCOCC3)cc2)nc2ccccc21	0.3	16	66*	0.8
CCOC(=O)C1=C(CC)Nc2ccccc2N=C1NC(=O)c1ccc(S(=O)(=O)N(C)C)cc1	0.1	92*	93*	0.1
O=C(Nc1nc(-c2ccccc2)cs1)C1CCCN(S(=O)(=O)c2ccccc2)C1 (stereo not given)	0.3	45	69*	0.6
C#CCSc1nnc(-c2ccc(OC)cc2)o1	1	16	-2	0.8
Cc1ccc(C)c(NS(=O)(=O)c2cc(C(=O)Nc3ccccc3-c3ccccc3)ccc2C)c1	0.2	54*	80*	0.5
